Values joined by “and” are separate entries in the source; they are usually repeats but may differ in a detail not shown here. Identical values can stand only once. Active and inactive are the calls of the source.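 How the source made its calls, unless noted: active means thallium flux through the channel raised or lowered by more than 3 SD from vehicle-only wells, actives on both sides; inactive means the rest.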
Experiments:
[1] = stimulators of nuclear beta-catenin in C2C12, primary screen, imaging, WNT3A-conditioned medium, mouse C2C12, NPC library (AID 1117326; in the data active means nuclear beta-catenin stimulation mostly above about 4.2%, no sharp cut-off; inactive means mostly below about 10%); details: stronger effect = higher value
[2] = stimulators of insulin release from INS-1E, primary screen, cell-based, 5 mM glucose, NPC library (AID 1117329;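 active means compound raises insulin release from rat beta cells at 5 mM glucose, no numeric limit stated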); details: rat INS-1E insulin secretion, at 10 µM, stronger effect = higher value
[3] = growth inhibition of GSK3B-pretreated HCT116 cells – cell-based, CellTiter-Glo, 0.2 to 20 µM (AID 1117336;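 active means compounds lowering colon cancer cell viability after pretreatment blocking the GSK3B kinase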); details: HCT116 viability after GSK3B inhibitor, at 20 µM, stronger effect = higher value
[4] = inhibition of endothelial tube formation, primary screen, imaging, VEGF stimulated, CD31 staining, tube area, NPC library (AID 1117340;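 active means compound that reduces growth-factor-driven endothelial tube area in a mixed cell culture, no cutoff stated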); details: VEGF-stimulated ADSC/ECFC co-culture, at 10 µM, stronger effect = higher value
[5] = glucagon-like peptide 1 release enhancers, primary assay, NCI-H716 cell line, NPC library (AID 1117341;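 active means compound raises GLP1 secretion from the human gut endocrine cells, with no numeric limit stated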); details: NCI-H716 cells, at 10 µM, stronger effect = higher value
[6] = HCT116 colon cancer cell growth inhibition, primary screen, CellTiter-Glo luminescence, NPC library (AID 1117342;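 active means compounds that lower survival of HCT116 colon cancer cells in the luminescence readout, no numeric limit stated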); details: at 20 µM (top of the series)
[7] = CellTiter-Glo luminescent readout of SW480 viability loss, NPC library primary (AID 1117343;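 active means compounds that lower viability of the colon cancer cells in the luminescence readout, with no numeric limit stated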); details: CellTiter-Glo luminescence; at 20 µM (top of the series)
[8] = decreased DLD-1 cellular survival, CellTiter-Glo luminescent readout, NPC compound collection, primary HTS (AID 1117346;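 active means compounds that lower survival of DLD-1 colon cancer cells in the luminescence readout, no cutoff given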); details: DLD-1 viability, CellTiter-Glo luminescence; at 20 µM (top of the series)
[9] = biological target: 6-phosphogluconate dehydrogenase, decarboxylating (Homo sapiens) (UniProt P52209); test: 6PGD enzyme inhibitors, primary screen, biochemical, human, recombinant enzyme, NADPH absorbance (AID 1159550;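 active means at least 20% inhibition of 6-phosphogluconate dehydrogenase activity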); details: recombinant 6PGD, NADPH absorbance 341 nm; at 10 µM; stronger effect = higher value
Chain of 6-phosphogluconate dehydrogenase, decarboxylating (Homo sapiens) (P52209 whole entry, looked up): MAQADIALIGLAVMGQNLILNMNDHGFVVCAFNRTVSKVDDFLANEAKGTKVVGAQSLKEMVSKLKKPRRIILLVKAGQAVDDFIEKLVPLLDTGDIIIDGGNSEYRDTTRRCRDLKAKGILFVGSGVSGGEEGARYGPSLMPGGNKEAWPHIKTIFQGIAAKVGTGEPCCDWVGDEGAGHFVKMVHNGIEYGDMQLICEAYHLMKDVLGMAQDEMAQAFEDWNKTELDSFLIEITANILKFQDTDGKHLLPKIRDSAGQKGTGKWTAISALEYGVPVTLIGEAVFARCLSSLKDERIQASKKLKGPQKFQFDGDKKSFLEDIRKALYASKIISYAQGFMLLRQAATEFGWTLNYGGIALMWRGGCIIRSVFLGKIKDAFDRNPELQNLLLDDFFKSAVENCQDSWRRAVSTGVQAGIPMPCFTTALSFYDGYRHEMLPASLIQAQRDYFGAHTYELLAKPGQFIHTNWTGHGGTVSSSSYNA

[10] = modulation of C. elegans fzo-1 (AID 1259413; call rule not given here;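 further: fzo-1 mutant C. elegans worms in liquid wells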); details: C. elegans fzo-1 modulator screen, mean read-out; stronger effect = higher value
[11] = differential killing of epithelial or mesenchymal cells, primary screen, imaging, PC-3E GFP, TEM4-18 mCherry, co-culture (AID 1345086;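 active means compounds killing one labelled cell type while sparing the other, by normalised counts and ratio limits, not self-fluorescent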;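 on all read-outs here: cells exposed to compound for 72 h before imaging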;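 on red/green cell ratio (normalised): normalised mesenchymal count divided by normalised epithelial count so high means epithelial killing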); details: imaging cell counts, at 1 µM; for red/green cell ratio (normalised): actives lie on both sides, counts scaled to control wells, 1 = unselective
[12] = survival rescue of mitochondrial mutant cells in low glucose, primary screen, MELAS cybrids, Rieske KO mouse fibroblasts, CellTiter-Glo (AID 1508586;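 active means mean z-score across replicates of 1.96 or higher in either the MELAS or the Rieske mutant cell line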;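 further: z relative to plate mean and SD of compound and empty wells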)
[13] = biological target: NAD(+) hydrolase SARM1 (Homo sapiens) (UniProt Q6SZW1); test: SARM1 TIR NADase inhibitors, cell lysate, NAD-Glo luminescence (AID 1508614;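 active means compound whose remaining NAD level is above about 45 nM, limit read from the data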); details: SAM-TIR HEK293T lysate NADase, at 1 µM, stronger effect = higher value
Chain of NAD(+) hydrolase SARM1 (Homo sapiens) (Q6SZW1 whole entry, looked up, the tested form may be a part): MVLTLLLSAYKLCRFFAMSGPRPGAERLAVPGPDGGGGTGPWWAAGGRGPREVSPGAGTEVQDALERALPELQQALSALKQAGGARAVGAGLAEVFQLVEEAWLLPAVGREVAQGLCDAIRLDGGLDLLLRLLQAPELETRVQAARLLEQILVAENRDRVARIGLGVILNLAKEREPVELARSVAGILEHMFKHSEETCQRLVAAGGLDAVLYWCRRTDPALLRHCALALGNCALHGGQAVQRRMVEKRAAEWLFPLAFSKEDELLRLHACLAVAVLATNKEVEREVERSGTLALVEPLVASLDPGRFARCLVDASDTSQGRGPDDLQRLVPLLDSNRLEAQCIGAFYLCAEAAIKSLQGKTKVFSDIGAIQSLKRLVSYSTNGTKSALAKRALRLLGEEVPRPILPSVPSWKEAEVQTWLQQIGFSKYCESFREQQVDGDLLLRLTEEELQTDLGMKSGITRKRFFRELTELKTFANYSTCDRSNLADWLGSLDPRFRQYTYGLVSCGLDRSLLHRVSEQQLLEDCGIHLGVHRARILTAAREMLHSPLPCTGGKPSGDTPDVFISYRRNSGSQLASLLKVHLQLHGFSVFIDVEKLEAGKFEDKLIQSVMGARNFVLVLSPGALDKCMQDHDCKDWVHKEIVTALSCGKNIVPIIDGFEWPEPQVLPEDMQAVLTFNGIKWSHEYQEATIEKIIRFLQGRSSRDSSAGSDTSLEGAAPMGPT

[14] = biological target: Mitogen-activated protein kinase 7 (Homo sapiens) (UniProt Q13164); test: ERK5 transactivation activators in reporter cells, primary screen, cell-based, HTS (AID 1508626;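 active means luciferase signal above three times the same-plate solvent-only control wells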;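 further: luciferase driven by Gal4-ERK5 fusion binding five Gal4 sites before minimal TATA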); details: HeLa Gal4-ERK5 transactivation, 18 h, at 5 µM, stronger effect = higher value
Chain of Mitogen-activated protein kinase 7 (Homo sapiens) (Q13164 whole entry, looked up, the tested form may be a part): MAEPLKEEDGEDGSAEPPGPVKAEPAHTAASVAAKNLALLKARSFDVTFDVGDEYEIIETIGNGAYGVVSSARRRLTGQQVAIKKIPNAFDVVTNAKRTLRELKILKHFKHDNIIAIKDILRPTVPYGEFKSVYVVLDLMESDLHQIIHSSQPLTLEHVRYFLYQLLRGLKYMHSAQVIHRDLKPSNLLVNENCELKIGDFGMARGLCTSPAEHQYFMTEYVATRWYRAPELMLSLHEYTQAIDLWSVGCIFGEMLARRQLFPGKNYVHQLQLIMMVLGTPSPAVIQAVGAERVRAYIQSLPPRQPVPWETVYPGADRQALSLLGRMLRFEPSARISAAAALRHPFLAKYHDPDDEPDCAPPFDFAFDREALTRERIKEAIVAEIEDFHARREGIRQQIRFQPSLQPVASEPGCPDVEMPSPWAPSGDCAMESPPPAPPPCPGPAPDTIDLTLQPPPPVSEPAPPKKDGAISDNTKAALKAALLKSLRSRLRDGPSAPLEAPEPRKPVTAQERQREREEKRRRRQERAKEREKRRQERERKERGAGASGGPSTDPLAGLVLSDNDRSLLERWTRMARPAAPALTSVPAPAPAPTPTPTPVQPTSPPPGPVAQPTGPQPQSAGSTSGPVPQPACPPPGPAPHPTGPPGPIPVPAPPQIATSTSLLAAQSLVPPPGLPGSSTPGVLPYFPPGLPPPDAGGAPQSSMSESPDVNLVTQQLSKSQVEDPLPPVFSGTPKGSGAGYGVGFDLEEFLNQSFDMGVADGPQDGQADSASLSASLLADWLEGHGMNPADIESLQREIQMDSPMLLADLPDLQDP

F380Y = test: modulators of BK channel variants, profiling panel, selectivity assay, cell-based, U2OS BacMam, thallium flux, beta subunits (AID 1259406); details: at 30 µM;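 further: initial slope of Thallos dye fluorescence rise after thallium is added; log ratio against the mean of 0.3% DMSO vehicle wells on the same plate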
F380Y/beta1 = test: as above; details: at 30 µM
F380Y/beta2Delta = test: as above; details: at 30 µM
[15] = sensitizers of A549 cells to miR-34 induction, primary screen, imaging, A549 dox-inducible miR-34, nuclei and caspase counts (AID 1347080;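 active means compounds whose cell count with miR-34 switched on is under 0.7 times the count with it off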); details: A549 miR-34 inducible, Hoechst nuclei count, 48 h
[16] = measured here: epithelial PC-3E GFP cell survival
[17] = measured here: mesenchymal TEM4-18 mCherry cell survival
[18] = MELAS cybrid survival, CellTiter-Glo 48 h, stronger effect = higher value
[19] = Rieske KO mouse fibroblast survival, CellTiter-Glo 72 h

CCC1(c2ccccc2)C(=O)NCNC1=O
0.595 and -0.386: z-score [12, 19]
inactive: nuclear beta-catenin stimulation ([1]; at 10 µM) 0.6% | insulin secretion stimulation [2] -2.2% | viability decrease [3] -8.45% | tube area decrease [4] 12.9% | GLP1 secretion stimulation [5] -2% | inhibition of viability [6] 1% | viability decrease (inhibition) [7] -8.1% | viability decrease (inhibition) [8] -8.9% | inhibition [9] 14.9% | mean signal [10] 235 | red/green cell ratio (normalised) [11] 1.02 | z-score [12, 18] -0.279 and 0.626 | remaining NAD [13] 10 nM | luciferase signal [14] 60 AU | log fold change Tl+ flux (F380Y) -0.0227 | log fold change Tl+ flux (F380Y/beta1) 0.00204 | log fold change Tl+ flux (F380Y/beta2Delta) -0.0144
1.05: normalised cell number [11, 17]
1.02: normalised cell number [11, 16]
1.4%: nuclear beta-catenin stimulation ([1]; stimulation, at 2 µM)

CCCCCCCCCCCCSCCOCCO
inactive: nuclear beta-catenin stimulation ([1]; at 10 µM) 0.7% | insulin secretion stimulation [2] -1.7% | viability decrease [3] 9.65% | tube area decrease [4] 6.6% | GLP1 secretion stimulation [5] 1.9% | inhibition of viability [6] -38.8%
2%: nuclear beta-catenin stimulation ([1]; stimulation, at 2 µM)
active: viability decrease (inhibition) [7] 122% | viability decrease (inhibition) [8] 94.7%

CC(C)NCC(O)c1ccc(O)c(O)c1 (stereo unspecified)
1.9%: nuclear beta-catenin stimulation ([1]; stimulation, at 2 µM)
1.07: normalised cell number [11, 16]
1.35: normalised cell number [11, 17]
0.858 and -1.25: z-score [12, 19]
inactive: nuclear beta-catenin stimulation ([1]; at 10 µM) -0.3% | insulin secretion stimulation [2] 1.4% | tube area decrease [4] -8.1% | GLP1 secretion stimulation [5] 6.8% | inhibition of viability [6] 33.2% | viability decrease (inhibition) [7] 28.5% | viability decrease (inhibition) [8] 23.6% | inhibition [9] -1.67% | mean signal [10] 227 | red/green cell ratio (normalised) [11] 1.26 | z-score [12, 18] -0.378 and -0.294 | remaining NAD [13] 10 nM | luciferase signal [14] 60 AU | log fold change Tl+ flux (F380Y) 0.0351 | log fold change Tl+ flux (F380Y/beta1) 0.0171 | log fold change Tl+ flux (F380Y/beta2Delta) 0.061
active: viability decrease [3] 54.1%

CCN(CCO)CCCC(C)Nc1ccnc2cc(Cl)ccc12 (stereo unspecified)
4.2%: nuclear beta-catenin stimulation ([1]; stimulation, at 2 µM)
1.1: normalised cell number [11, 17]
5.27: fold change ([15]; measured here: relative caspase fold change +Dox/-Dox)
inactive: nuclear beta-catenin stimulation ([1]; at 10 µM) 3.8% | insulin secretion stimulation [2] 1.6% | viability decrease [3] 18.3% | tube area decrease [4] 22.5% | GLP1 secretion stimulation [5] 4.3% | inhibition of viability [6] 8.93% | viability decrease (inhibition) [7] -0.9% | viability decrease (inhibition) [8] -7.1% | inhibition [9] 13.2% | red/green cell ratio (normalised) [11] 0.76 | fold change ([15]; stronger effect = lower value, cell number ratio, induced over uninduced) 0.835 | z-score [12, 18] -0.0994 | remaining NAD [13] 10 nM | luciferase signal [14] 96 AU
11300: cell count ([15]; measured here: total cells with miR-34 induction, stronger effect = lower value)
13500: cell count ([15]; measured here: total cells without miR-34 induction)
0.0866: z-score [12, 19]
1.45: normalised cell number [11, 16]

CN1CCC[C@@H]1c1cccnc1
inactive: nuclear beta-catenin stimulation ([1]; at 10 µM) -0.7% | insulin secretion stimulation [2] 1.5% | viability decrease [3] -2.3% | tube area decrease [4] 12.5% | GLP1 secretion stimulation [5] 3.1% | inhibition of viability [6] -5.8% | viability decrease (inhibition) [7] 25.8% | viability decrease (inhibition) [8] -23.3%
1.5%: nuclear beta-catenin stimulation ([1]; stimulation, at 2 µM)
